Experimental data taken from the supplement of paper PMC10849652.
Targets with a hit are over-represented here; the source holds about 7,900 in all. About 0.6% of all pairs of compound and target were hits.

What was measured:
Test in all cases: log2 fold change, soluble protein after heating vs DMSO (PISA); higher = thermal stabilisation; K562 cells, 10 uM, 30 min; active = over 0.2 and 3.5 SD of the protein, either way, in both replicates (recomputed)
IRAK-1-4 Inhibitor I = compound: C1COCCN1CCN2C3=CC=CC=C3N=C2NC(=O)C4=CC(=CC=C4)[N+](=O)[O-] [IRAK-1-4 Inhibitor I]
Method in brief: (§1)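 K562 cells at 2×10^6 cells/mL were given 10 μM compound for 30 min. Aliquots then went through 3 min of heating across 48°C-58°C, were pooled, and were extracted in PBS with 0.5% NP-40 at 4°C, and the supernatant after 21,000xg for 90 min was quantified by TMTpro 16plex LC-MS/MS with channel sums equalised. Thermal stability relative to control samples, from duplicates, is given as log2 fold change.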

[1] = compound: CC(=O)c1cnc2ccc(-c3cc(Cl)c(O)c(Cl)c3)nc2c1N[C@H]1CC[C@H](CN(C)C)CC1
Method in brief: as §1

ralimetinib = compound: CC(C)(C)Cn1c(N)nc2ccc(-c3[nH]c(C(C)(C)C)nc3-c3ccc(F)cc3)nc21 [ralimetinib]
Method in brief: as §1

[2] = compound: CC(C)C[C@@H](C=O)NC(=O)[C@H](CC(C)C)NC(=O)[C@H](CC(C)C)NC(=O)OCc1ccccc1
Method in brief: as §1

pinometostat = compound: CC(C)N(C[C@H]1O[C@@H](n2cnc3c(N)ncnc32)[C@H](O)[C@@H]1O)[C@H]1C[C@@H](CCc2nc3cc(C(C)(C)C)ccc3[nH]2)C1 [pinometostat]
Method in brief: as §1

ibrutinib = compound: C=CC(=O)N1CCC[C@@H](n2nc(-c3ccc(Oc4ccccc4)cc3)c3c(N)ncnc32)C1 [ibrutinib]
Method in brief: as §1

[3] = compound: CC(C)C1=C2N=C(C=C(N2N=C1)NCC3=CC=CC=C3)NCCCCCCN
Method in brief: as §1

[4] = compound: CC1=C(C(CC(=O)N1)C2=CC=C(C=C2)C(F)(F)F)C(=O)NC3=C(C=C4C(=C3)C=NN4)F
Method in brief: as §1

[5] = compound: CC1=C(C2=C(C=C1)C(=O)C3=CC=CC=C3N2CCCN)C
Method in brief: as §1

[6] = compound: CC(C)(O)CC(=O)NCCn1ccc2ncnc(Nc3ccc(Oc4cccc(C(F)(F)F)c4)c(Cl)c3)c21
Method in brief: as §1

Measured: log2 fold change

MAP2K5 (UniProt Q13163)
Chain of UniProt Q13163 (Q13163 whole entry, looked up): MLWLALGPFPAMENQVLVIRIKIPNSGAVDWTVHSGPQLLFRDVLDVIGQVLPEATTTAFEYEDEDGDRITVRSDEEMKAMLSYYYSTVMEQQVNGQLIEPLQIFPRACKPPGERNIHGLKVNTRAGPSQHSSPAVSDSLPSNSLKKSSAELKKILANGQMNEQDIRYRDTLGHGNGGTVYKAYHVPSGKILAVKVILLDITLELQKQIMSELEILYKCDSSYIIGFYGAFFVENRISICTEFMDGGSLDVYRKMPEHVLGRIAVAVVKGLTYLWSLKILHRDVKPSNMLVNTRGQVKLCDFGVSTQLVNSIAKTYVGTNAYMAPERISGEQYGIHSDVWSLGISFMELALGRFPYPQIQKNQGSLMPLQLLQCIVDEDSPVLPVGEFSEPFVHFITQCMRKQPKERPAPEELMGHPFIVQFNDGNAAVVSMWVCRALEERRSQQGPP
active: [1] -1.19
inactive: IRAK-1-4 Inhibitor I 0.063 | ralimetinib 0.066 | [2] -0.238 | pinometostat -0.051

MAGEA8 (UniProt P43361)
Chain of UniProt P43361 (P43361 whole entry, looked up): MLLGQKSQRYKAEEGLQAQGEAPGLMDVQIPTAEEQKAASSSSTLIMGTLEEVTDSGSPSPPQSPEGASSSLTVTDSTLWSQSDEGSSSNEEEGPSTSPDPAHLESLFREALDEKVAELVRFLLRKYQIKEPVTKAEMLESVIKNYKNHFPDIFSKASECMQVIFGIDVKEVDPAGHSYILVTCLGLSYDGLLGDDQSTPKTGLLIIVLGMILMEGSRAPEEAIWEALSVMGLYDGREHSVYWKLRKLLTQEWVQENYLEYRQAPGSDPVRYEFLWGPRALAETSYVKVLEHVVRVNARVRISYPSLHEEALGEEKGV
inactive: IRAK-1-4 Inhibitor I 0.014 | ibrutinib -0.086 | [1] 0.128 | ralimetinib -0.02 | [3] -0.146 | [2] 0.068 | pinometostat 0.024 | [4] 0.077 | [5] -0.265

MAPK14 (UniProt Q16539)
Chain of UniProt Q16539 (Q16539 whole entry, looked up): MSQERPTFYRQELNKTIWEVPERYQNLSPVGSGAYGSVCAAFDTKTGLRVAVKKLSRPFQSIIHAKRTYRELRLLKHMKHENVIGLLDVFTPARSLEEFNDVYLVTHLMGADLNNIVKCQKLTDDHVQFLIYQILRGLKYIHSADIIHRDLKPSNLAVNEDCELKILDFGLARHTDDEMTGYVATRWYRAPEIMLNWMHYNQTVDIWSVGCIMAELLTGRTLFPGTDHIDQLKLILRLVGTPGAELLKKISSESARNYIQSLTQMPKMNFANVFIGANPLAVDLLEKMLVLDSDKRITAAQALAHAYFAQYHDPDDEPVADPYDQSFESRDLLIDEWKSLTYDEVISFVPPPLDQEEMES
active: [1] 0.793 | ralimetinib 1.52
inactive: IRAK-1-4 Inhibitor I -0.048 | ibrutinib 0.016 | [3] -0.178 | [2] -0.135 | pinometostat -0.09 | [4] -0.234 | [5] 0.062

LARP1 (UniProt Q6PKG0)
active: [5] -0.303
inactive: IRAK-1-4 Inhibitor I -0.131 | ibrutinib 0.009 | [1] -0.059 | ralimetinib 0.031 | [6] 0 | [3] -0.088 | [2] 0.036 | pinometostat 0.109 | [4] 0.021

MED17 (UniProt Q9NVC6)
Chain of UniProt Q9NVC6 (Q9NVC6 whole entry, looked up): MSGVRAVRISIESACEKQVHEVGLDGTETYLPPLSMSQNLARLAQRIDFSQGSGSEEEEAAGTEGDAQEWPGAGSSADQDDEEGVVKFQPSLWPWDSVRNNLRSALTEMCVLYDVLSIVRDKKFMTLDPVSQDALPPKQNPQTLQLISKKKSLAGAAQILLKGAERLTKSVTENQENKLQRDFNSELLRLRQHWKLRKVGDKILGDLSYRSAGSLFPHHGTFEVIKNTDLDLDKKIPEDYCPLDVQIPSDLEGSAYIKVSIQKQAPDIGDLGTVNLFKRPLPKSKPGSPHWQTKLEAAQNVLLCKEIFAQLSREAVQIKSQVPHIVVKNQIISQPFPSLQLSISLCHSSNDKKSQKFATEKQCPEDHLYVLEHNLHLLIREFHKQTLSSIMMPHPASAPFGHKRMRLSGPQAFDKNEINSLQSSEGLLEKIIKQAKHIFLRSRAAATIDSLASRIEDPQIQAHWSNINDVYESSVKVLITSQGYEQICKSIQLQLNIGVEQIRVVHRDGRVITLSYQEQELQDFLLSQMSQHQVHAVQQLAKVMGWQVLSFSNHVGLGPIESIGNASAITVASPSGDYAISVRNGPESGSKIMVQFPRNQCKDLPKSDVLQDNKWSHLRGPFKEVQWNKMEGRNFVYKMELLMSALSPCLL
active: [1] -0.371
inactive: IRAK-1-4 Inhibitor I -0.076 | ralimetinib 0.12 | [6] -0.022 | [3] -0.209 | [2] 0.119 | pinometostat 0.124 | [4] -0.056 | [5] 0.182

MAP3K20 (UniProt Q9NYL2)
Chain of UniProt Q9NYL2 (Q9NYL2 whole entry, looked up): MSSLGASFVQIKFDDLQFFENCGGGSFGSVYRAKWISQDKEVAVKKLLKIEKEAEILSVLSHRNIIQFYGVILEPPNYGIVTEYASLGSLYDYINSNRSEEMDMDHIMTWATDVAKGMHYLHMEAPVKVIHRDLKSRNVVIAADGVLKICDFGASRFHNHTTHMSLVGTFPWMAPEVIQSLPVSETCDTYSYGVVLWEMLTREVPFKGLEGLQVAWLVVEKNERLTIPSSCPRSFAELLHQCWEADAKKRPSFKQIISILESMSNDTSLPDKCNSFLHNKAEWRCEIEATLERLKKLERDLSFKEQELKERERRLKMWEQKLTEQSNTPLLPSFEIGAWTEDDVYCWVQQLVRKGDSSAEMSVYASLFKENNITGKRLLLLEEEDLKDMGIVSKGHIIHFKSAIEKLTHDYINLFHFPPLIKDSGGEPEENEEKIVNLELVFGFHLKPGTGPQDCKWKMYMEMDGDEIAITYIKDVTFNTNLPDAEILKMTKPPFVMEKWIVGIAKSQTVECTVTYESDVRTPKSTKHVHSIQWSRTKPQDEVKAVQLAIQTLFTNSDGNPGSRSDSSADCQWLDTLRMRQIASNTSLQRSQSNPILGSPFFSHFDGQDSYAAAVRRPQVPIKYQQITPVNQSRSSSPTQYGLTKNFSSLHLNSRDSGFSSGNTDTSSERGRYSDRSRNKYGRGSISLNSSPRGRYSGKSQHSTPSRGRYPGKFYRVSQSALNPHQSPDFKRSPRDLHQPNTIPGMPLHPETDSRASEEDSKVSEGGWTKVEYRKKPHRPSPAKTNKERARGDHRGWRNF
inactive: IRAK-1-4 Inhibitor I -0.043 | ibrutinib -0.167 | ralimetinib 0.019 | [6] -0.032 | [3] 0.034 | [2] 0.052 | pinometostat 0.099 | [4] 0.073 | [5] 0.027
active: [1] -0.654

MEAK7 (UniProt Q6P9B6)
Chain of UniProt Q6P9B6 (Q6P9B6 whole entry, looked up): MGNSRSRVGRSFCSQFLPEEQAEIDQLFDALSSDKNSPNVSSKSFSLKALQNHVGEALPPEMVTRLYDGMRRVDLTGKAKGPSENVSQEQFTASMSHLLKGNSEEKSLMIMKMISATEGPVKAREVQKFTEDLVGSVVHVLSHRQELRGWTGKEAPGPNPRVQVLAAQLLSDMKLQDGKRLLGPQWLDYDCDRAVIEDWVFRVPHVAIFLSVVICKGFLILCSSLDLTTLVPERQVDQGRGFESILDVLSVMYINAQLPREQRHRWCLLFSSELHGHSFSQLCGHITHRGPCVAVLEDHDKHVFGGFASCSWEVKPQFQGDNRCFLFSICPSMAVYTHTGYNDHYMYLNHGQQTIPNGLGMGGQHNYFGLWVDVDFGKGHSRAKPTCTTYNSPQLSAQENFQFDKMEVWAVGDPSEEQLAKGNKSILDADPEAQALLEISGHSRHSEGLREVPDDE
inactive: IRAK-1-4 Inhibitor I 0.015 | ibrutinib -0.041 | [1] -0.093 | ralimetinib 0.078 | [6] -0.018 | [3] -0.2 | [2] 0.079 | pinometostat 0.037 | [4] -0.004 | [5] 0.033

KTN1 (UniProt Q86UP2)
Chain of UniProt Q86UP2 (Q86UP2 whole entry, looked up): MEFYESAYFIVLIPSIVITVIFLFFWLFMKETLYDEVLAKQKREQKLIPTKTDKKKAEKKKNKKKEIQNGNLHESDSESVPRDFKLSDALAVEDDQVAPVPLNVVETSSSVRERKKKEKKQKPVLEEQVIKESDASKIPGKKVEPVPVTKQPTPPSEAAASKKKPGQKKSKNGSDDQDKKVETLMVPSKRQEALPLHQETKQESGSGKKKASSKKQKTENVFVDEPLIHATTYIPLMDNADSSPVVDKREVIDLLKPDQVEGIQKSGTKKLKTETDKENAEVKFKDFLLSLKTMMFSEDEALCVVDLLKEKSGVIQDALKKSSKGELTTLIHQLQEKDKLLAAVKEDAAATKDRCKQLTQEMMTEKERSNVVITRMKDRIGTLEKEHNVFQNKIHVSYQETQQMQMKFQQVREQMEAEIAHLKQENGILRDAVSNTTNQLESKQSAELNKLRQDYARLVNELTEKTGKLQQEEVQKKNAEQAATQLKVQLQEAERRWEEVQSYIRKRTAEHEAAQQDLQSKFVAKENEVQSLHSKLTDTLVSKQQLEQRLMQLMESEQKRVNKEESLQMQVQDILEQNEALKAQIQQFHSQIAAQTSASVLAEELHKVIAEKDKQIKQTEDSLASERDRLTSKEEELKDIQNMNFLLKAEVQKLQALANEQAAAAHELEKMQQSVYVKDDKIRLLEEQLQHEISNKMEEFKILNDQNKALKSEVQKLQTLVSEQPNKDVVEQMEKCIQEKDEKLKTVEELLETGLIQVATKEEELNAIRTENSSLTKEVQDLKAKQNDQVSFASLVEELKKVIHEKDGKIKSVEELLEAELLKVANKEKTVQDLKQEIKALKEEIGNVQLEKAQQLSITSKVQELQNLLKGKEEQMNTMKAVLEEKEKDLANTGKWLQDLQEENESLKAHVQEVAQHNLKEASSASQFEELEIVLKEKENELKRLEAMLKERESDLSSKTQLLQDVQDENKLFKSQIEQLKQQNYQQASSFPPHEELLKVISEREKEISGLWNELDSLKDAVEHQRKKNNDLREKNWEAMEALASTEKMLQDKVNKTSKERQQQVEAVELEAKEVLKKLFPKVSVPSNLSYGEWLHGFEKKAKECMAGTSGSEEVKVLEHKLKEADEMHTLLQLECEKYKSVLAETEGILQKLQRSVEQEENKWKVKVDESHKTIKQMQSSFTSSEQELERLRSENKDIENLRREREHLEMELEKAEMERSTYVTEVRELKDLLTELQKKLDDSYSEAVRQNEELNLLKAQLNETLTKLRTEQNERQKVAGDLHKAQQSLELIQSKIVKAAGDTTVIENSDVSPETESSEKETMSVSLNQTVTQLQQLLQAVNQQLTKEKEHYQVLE
active: [3] -0.343
inactive: IRAK-1-4 Inhibitor I -0.066 | ibrutinib -0.029 | [1] 0.065 | ralimetinib 0.098 | [6] 0 | [2] 0.072 | pinometostat 0.102 | [4] -0.019 | [5] 0.071

LAMP2 isoform 2 (UniProt P13473)
Chain of UniProt P13473 (P13473 whole entry, looked up): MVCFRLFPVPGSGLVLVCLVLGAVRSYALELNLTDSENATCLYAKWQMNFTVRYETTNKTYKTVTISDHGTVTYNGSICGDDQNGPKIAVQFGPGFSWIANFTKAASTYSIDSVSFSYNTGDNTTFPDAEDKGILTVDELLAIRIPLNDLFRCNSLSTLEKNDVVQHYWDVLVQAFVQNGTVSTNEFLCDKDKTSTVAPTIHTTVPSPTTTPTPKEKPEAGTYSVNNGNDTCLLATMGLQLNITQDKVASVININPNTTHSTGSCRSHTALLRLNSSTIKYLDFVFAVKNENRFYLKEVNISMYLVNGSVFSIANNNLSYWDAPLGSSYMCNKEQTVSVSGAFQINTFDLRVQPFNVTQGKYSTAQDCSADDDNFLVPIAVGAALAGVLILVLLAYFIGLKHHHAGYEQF
active: [3] -0.713
inactive: IRAK-1-4 Inhibitor I 0.127 | ibrutinib -0.007 | [1] 0.012 | [6] 0.115 | pinometostat -0.026 | [4] 0.03 | [5] -0.078
